20 compounds from PubChem BioAssay (EPA / NIEHS) can be followed below.

Read-out in test [1]: Tissue Factor, F3 (gene 2152)
The test can be described thus: BSK_CASM3C_TissueFactor: BioMAP Diversity Plus: CASM3C Assay for Tissue Factor Biomarker Activity (AID 2283052).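 Also: cell surface tissue factor protein level read by ELISA.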 Particulars: primary human coronary artery smooth muscle cells; actives raise or lower the signal.

Read-out in test [2]: Interferon-gamma inducible Protein 10 (IP10), CXCL10 (gene 3627)
The test can be described thus: BSK_hDFCGF_IP10: BioMAP Diversity Plus: hDFCGF Assay for Interferon-gamma inducible Protein 10 (IP10) Biomarker Activity (AID 2283053). Particulars: primary human foreskin fibroblasts; actives raise or lower the signal. The procedure, abridged: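 Cells: human dermal foreskin fibroblasts. Exposure: 24 h post-dosing. Detection: IP-10 ELISA, with values expressed against DMSO controls and fitted in both directions.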

Read-out in test [3]: Urokinase-type plasminogen activator receptor (uPAR), PLAUR (gene 5329)
The test can be described thus: BSK_CASM3C_uPAR: BioMAP Diversity Plus: CASM3C Assay for Urokinase-type plasminogen activator receptor (uPAR) Biomarker Activity (AID 2283054).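 Also: cell-surface uPAR protein level quantified by ELISA.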 The conditions noted are these: primary human coronary artery smooth muscle cells; actives raise or lower the signal.

Read-out in test [4]: Vascular cell adhesion molecule 1 (VCAM1), VCAM1 (gene 7412)
The test can be described thus: BSK_CASM3C_VCAM1: BioMAP Diversity Plus: CASM3C Assay for Vascular cell adhesion molecule 1 (VCAM1) Biomarker Activity (AID 2283055).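 Also: VCAM-1 protein level quantified by ELISA on the cells.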 The conditions noted are these: primary human coronary artery smooth muscle cells; actives raise or lower the signal.

Read-out in test [5]: Collagen III, COL3A1 (gene 1281)
The test can be described thus: BSK_hDFCGF_CollagenIII: BioMAP Diversity Plus: hDFCGF Assay for Collagen III Biomarker Activity (AID 2283056). The conditions noted are these: primary human foreskin fibroblasts; actives raise or lower the signal. The essentials: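 ELISA readout of Collagen III in human dermal (foreskin) fibroblasts, taken 24 h post-treatment. Gain or loss relative to DMSO vehicle fitted in both directions.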

Read-out in test [6]: Epidermal growth factor receptor (EGFR), EGFR (gene 1956)
The test can be described thus: BSK_hDFCGF_EGFR: BioMAP Diversity Plus: hDFCGF Assay for Epidermal growth factor receptor (EGFR) Biomarker Activity (AID 2283057). Particulars: primary human foreskin fibroblasts; actives raise or lower the signal. The procedure, abridged:
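Dosing human primary skin fibroblasts, then measuring surface EGFR by ELISA at 24 h, gives the endpoint; gains and losses relative to DMSO were fitted in both directions.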

Read-out in test [7]: Interleukin-8 (IL8), CXCL8 (gene 3576)
The test can be described thus: BSK_hDFCGF_IL8: BioMAP Diversity Plus: hDFCGF Assay for Interleukin-8 (IL8) Biomarker Activity (AID 2283058). The conditions noted are these: primary human foreskin fibroblasts; actives raise or lower the signal. The essentials: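 IL-8 levels read by ELISA at 24 hours after dosing human skin fibroblast cultures. Parallel SRB staining assessed overt cytotoxicity, and gain or loss of signal was fitted against DMSO control.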

Test [8] can be described thus: BSK_hDFCGF_Proliferation: Cell Proliferation Assessment in the BioMAP Diversity Plus: hDFCGF Assay (AID 2283059).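 Also: curves fitted for both rise and fall of signal versus DMSO baseline.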 Particulars: primary human foreskin fibroblasts. The essentials:
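Steps: dose primary human dermal fibroblasts (foreskin); […] fix in 10% TCA; stain with 0.1% SRB; read 560 nm; fit gain or loss of signal against DMSO.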

Read-out in test [9]: Macrophage colony-stimulating factor (MCSF), CSF1 (gene 1435)
The test can be described thus: BSK_hDFCGF_MCSF: BioMAP Diversity Plus: hDFCGF Assay for Macrophage colony-stimulating factor (MCSF) Biomarker Activity (AID 2283060). Particulars: primary human foreskin fibroblasts; actives raise or lower the signal. The essentials:
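M-CSF levels read by ELISA at 24 h post-dosing in human skin fibroblasts. Parallel cultures stained with SRB assessed cytotoxicity at the same time point; response fitted in both directions against the DMSO baseline.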

Test [10] is described as follows: BSK_hDFCGF_SRB: Viability Assessment in the BioMAP Diversity Plus: hDFCGF Assay (AID 2283061).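 Also: cells exposed to compound for 24 h before the read.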 Particulars: primary human foreskin fibroblasts. The essentials:
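Viability was read as total protein: after 10% TCA fixation, wells were stained with 0.1% sulforhodamine B and read at 560 nm. Primary human foreskin fibroblasts were dosed for 24 h, with bidirectional fitting versus DMSO.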

As usually defined, the AC50 is the concentration giving half of the maximal activity seen.

Each structure is given as a SMILES string. Values joined by “and” are separate entries in the source; they are usually repeats but may differ in a detail not shown here. Identical values can stand only once. Some structures have more than one record in an assay (separate samples or runs), and their calls can disagree. Active and inactive are the calls of the source. The calls were made as follows: active = hit-call score of the fitted dose curve at least 0.9, where 1 is the maximum; inactive = score below 0.9.

On to `c1ccc2c(c1)-c1cccc3c1c-2cc1ccccc13`, for which the result in test [1], in [2], in test [3], in [4], in test [5] and in test [6] was inactive. For the same compound, the result in test [7], in [8], in test [9] and in test [10] was inactive.
Consider `O=C(O)c1cccc(C[C@@H]2COc3ccc(OCc4nc5cc(F)ccc5s4)cc3[C@@H]2O)c1`, for which the outcome in [1], in test [2], in [3], in [4], in [5] and in test [6] was inactive. Further, the outcome in test [7], in [8] and in [10] was inactive. The AC50 in [9] was 13.8 µM (active).
On to `OCCNCCO`, for which the outcome in [1], in [2], in [3], in test [4], in [5] and in [6] was inactive. For the same compound, the result in [7], in test [8], in [9] and in [10] was inactive.
Regarding `CCc1cccc(CC)c1N`, the result in test [1], in [2], in test [3], in test [4], in test [5] and in [6] was inactive. Also, the result in [7], in [8], in [9] and in [10] was inactive.
Turning to `CCCCOC(=O)c1ccccc1`, the outcome in test [1], in [2], in test [3], in test [4], in test [5] and in [6] was inactive. Further, the outcome in [7], in test [8], in test [9] and in [10] was inactive.
Regarding `NC(=O)N1c2ccccc2C=Cc2ccccc21`, the result in test [1], in test [2], in test [3], in test [4], in test [5] and in test [6] was inactive. The result in [7], in test [8], in test [9] and in test [10] was inactive.
`FC(F)(F)C(F)(F)C(F)(F)C(F)(F)C(F)(F)C(F)(F)I`: the result in [1], in test [2], in test [3], in test [4], in test [5] and in test [7] was inactive. Also, the outcome in test [8], in test [9] and in [10] was inactive. The AC50 in test [2] was 30 µM (active); in test [5], 30 µM (active); in test [8], 50.7 µM (active).
In the case of `CC(C)CC(C)O` (stereo not given), the outcome in test [1], in [2], in test [3], in [4], in [5] and in test [6] was inactive. Moreover, the result in test [7], in test [8], in test [9] and in [10] was inactive.
On to `OC(O)(C(F)C(O)(O)C(F)(F)F)C(F)(F)F`, for which the AC50 is 19 µM (active) and 13.4 µM (active) in test [1]; 19.6 µM (active) in [2]; 9.21 µM (active) and 7.73 µM (active) in test [8]. Besides, the result in [2], in test [3], in [4], in [5], in test [6] and in test [7] was inactive. Besides, the result in test [9] and in test [10] was inactive.
For `O=S(=O)(O)CCC(F)(F)C(F)(F)C(F)(F)C(F)(F)C(F)(F)C(F)(F)F`, the result in test [1], in test [2], in test [3], in [4], in test [5] and in test [6] was inactive. The outcome in test [7], in test [8], in test [9] and in test [10] was inactive. The concentration at half-maximal activity (AC50) was 6.02 µM (active) in [9] and 8.85 µM (active) in test [10].
Turning to `FC(F)C(F)(F)COCC1CO1` (stereo not given), the result in test [1], in test [2], in test [3], in [4], in [5] and in [6] was inactive. Moreover, the outcome in [7], in test [8], in [9] and in test [10] was inactive.
For `OC(Cn1cncn1)(Cn1cncn1)c1ccc(F)cc1F`, the outcome in [1], in test [2], in test [3], in test [4], in test [5] and in test [6] was inactive. Moreover, the outcome in test [7], in test [8], in test [9] and in [10] was inactive.
In the case of `CC[C@H](C)C(=O)O[C@H]1C[C@H](O)C=C2C=C[C@H](C)[C@H](CC[C@@H](O)C[C@@H](O)CC(=O)O)[C@H]21`, the outcome in [1], in test [2], in test [3], in [4], in test [5] and in test [6] was inactive. For the same compound, the outcome in [7], in test [8], in test [9] and in [10] was inactive.
`CCCCCCCCCC`: the outcome in [1], in test [2], in test [3], in [4], in test [5] and in test [6] was inactive. Further, the outcome in test [7], in test [8], in test [9] and in test [10] was inactive.
Consider `O=C(Cl)C(F)(F)C(F)(F)C(F)(F)C(=O)Cl`, for which the outcome in test [1], in [2], in test [3], in test [4], in test [5] and in [6] was inactive. In addition, the result in test [7], in test [8], in [9] and in [10] was inactive.
Take `OC(CCl)CCl`: the outcome in [1], in test [2], in test [3], in test [4], in [5] and in test [6] was inactive. Moreover, the result in test [7], in [8], in [9] and in test [10] was inactive.
Take `OCc1ccccc1`: the result in [1], in test [2], in test [3], in test [4], in test [5] and in test [6] was inactive. Moreover, the outcome in test [7], in [8], in test [9] and in test [10] was inactive.
Regarding `CCCCCCOC(=O)CC(CC(=O)OCCCCCC)(OC(=O)CCC)C(=O)OCCCCCC`, the result in [1], in [2], in test [3], in test [4], in test [5] and in test [6] was inactive. Moreover, the result in [7], in test [8], in test [9] and in [10] was inactive.
On to `CC(C)C(=O)Nc1ccc([N+](=O)[O-])c(C(F)(F)F)c1`, for which the outcome in test [1], in [2], in test [3], in test [4], in test [6] and in test [7] was inactive. Further, the outcome in test [8], in test [9] and in test [10] was inactive. In test [5], the concentration at half-maximal activity (AC50) was 31.7 µM (active).
`Cc1cccc(O)c1C`: the result in test [1], in test [2], in [3], in test [4], in test [5] and in test [6] was inactive. Moreover, the result in test [7], in test [8], in test [9] and in test [10] was inactive.
